Active and inactive are the calls of the source. How the source made its calls: active means hit-call score of the fitted dose curve at least 0.9, where 1 is the maximum; inactive means score below 0.9.
Legend:
[1] = ATG_CRE_CIS: Attagene CIS-FACTORIAL HepG2 Assay for human cAMP Responsive Element (CRE) binding protein 3 (AID 2282926); conditions: HepG2 CRE cis-reporter, Attagene multiplexed mRNA; actives raise or lower the signal
Method in brief: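 Assay format: transient reporter transfection of HepG2, 24 h treatment, total RNA isolation with DNase I step. Reporter abundance read by fluorescence after PCR and capillary separation; DMSO-normalised gain or loss fitting.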

[2] = target: CCAAT/enhancer-binding protein beta (Homo sapiens) (UniProt P17676); assay: ATG_C_EBP_CIS: Attagene CIS-FACTORIAL HepG2 Assay for human CCAAT/Enhancer Binding Protein (C/EBP) beta (AID 2282927); conditions: HepG2 Attagene cis-factorial transcription factor reporter; actives raise or lower the signal
Method in brief: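 Transiently transfected HepG2 (MRTU library, endogenous TF-driven promoters); 24 h dosing; total RNA → oligo(dT) RT → PCR → 6-FAM primer extension → HpaI digest → CE; fit bidirectionally vs DMSO.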

[3] = ATG_CMV_CIS: Attagene CIS-FACTORIAL HepG2 Assay for human CMV (Internal Marker) (AID 2282928); conditions: HepG2 CMV promoter reporter, transcription factor profiling; actives raise or lower the signal;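 further: endpoint acts as a background internal control marker rather than a target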
Method in brief: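 Readout: fluorescent reporter cDNA fragments separated by capillary electrophoresis after RT-PCR and HpaI cut. Cells: HepG2 carrying transfected cis-promoter reporter constructs, dosed 24 h. Endpoint serves as background internal-marker control, fit bidirectionally versus DMSO.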

[4] = ATG_DR4_LXR_CIS: Attagene CIS-FACTORIAL HepG2 Assay for human Liver X Receptor (LXR), DR4 submotif (AID 2282929); conditions: HepG2 Attagene DR4 cis-reporter, mRNA transcription; actives raise or lower the signal
Method in brief: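 DR4 cis-reporter in HepG2, 24 h exposure. Detection: RT-PCR, 6-FAM labelling, CE fragment analysis. Endpoint fitted bidirectionally, DMSO = baseline.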

[5] = target: Aryl hydrocarbon receptor (Homo sapiens) (UniProt P35869); assay: ATG_Ahr_CIS: Attagene CIS-FACTORIAL HepG2 Assay for human Aryl Hydrocarbon Receptor (Ahr) (AID 2282930); conditions: HepG2 AhR cis-factorial reporter transcription; actives raise or lower the signal
Method in brief: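 Read-out: reporter mRNA quantified by RT-PCR with fluorescent primer extension and capillary electrophoresis. Human HepG2 liver cells carried transfected cis-promoter reporter units and were exposed to chemical for 24 h; gain or loss fitted relative to DMSO.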

[6] = ATG_AP_2_CIS: Attagene CIS-FACTORIAL HepG2 Assay for human Activator Protein 2 (AP-2) (AID 2282932); conditions: HepG2 AP-2 cis-reporter, Attagene transcription factor profiling; actives raise or lower the signal
Method in brief: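 Read-out: fluorescent reporter mRNA via RT-PCR and capillary electrophoresis, 24 h post-dose in transiently transfected HepG2. Endogenous factors drive cis-promoter reporters; gain or loss of signal fitted bidirectionally against DMSO.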

[7] = ATG_BRE_CIS: Attagene CIS-FACTORIAL HepG2 Assay for human Bone Morphogenetic Protein (BMP) Response Element (BRE) (AID 2282933); conditions: HepG2 BMP response element reporter, Attagene transcription factor profiling; actives raise or lower the signal
Method in brief: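 Read-out: reporter mRNA induction quantified by RT-PCR and capillary electrophoresis after 24 h chemical exposure of transfected HepG2 cells. Endogenous factor activity on the BMP response element; gain or loss fitted against DMSO baseline.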

[8] = target: Retinoic acid receptor alpha (Homo sapiens) (UniProt P10276); assay: ATG_DR5_RAR_CIS: Attagene CIS-FACTORIAL HepG2 Assay for human Retinoic Acid Receptor Alpha (RARE), DR5 submotif (AID 2282934); conditions: HepG2 Attagene cis-factorial RARE DR5 reporter, mRNA; actives raise or lower the signal
Method in brief: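 Read-out: DR5-driven reporter transcript measured by RT-PCR, 6-FAM primer extension, HpaI digest and capillary electrophoresis. Human HepG2 liver cells carry transiently transfected cis-element reporter constructs; dosing lasts 24 h. Gain or loss of signal fitted against DMSO baseline.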

[9] = target: Transcription factor E2F1 (Homo sapiens) (UniProt Q01094); assay: ATG_E2F_CIS: Attagene CIS-FACTORIAL HepG2 Assay for human E2F Transcription Factor 1 (AID 2282935); conditions: HepG2 Attagene cis-reporter, E2F reporter RNA transcripts; actives raise or lower the signal
Method in brief: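 Transient MRTU transfection of HepG2; 24 h compound exposure; RNA → oligo(dT) RT → PCR → FAM label → HpaI cut → CE fluorescence. Gain/loss of signal fit against DMSO.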

[10] = ATG_E_Box_CIS: Attagene CIS-FACTORIAL HepG2 Assay for human Enhancer Box (E-box) (AID 2282936); conditions: HepG2 E-box cis-reporter transcription, actives raise or lower the signal
Method in brief: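 Transiently transfected HepG2, endogenous TF-driven reporters, 24 h dosing. Readout: RT-PCR plus capillary electrophoresis of fluorescent reporter fragments. Gain or loss of signal fitted bidirectionally against DMSO baseline.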

[11] = ATG_EGR_CIS: Attagene CIS-FACTORIAL HepG2 Assay for human Early Growth Response 1 (EGR1) (AID 2282938); conditions: HepG2 Attagene CIS-FACTORIAL EGR reporter mRNA; actives raise or lower the signal
Method in brief: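 Endpoint derived by bidirectional fitting versus DMSO vehicle. Method: cis-promoter reporter units transfected into HepG2, 24 h dosing, RNA isolation, RT-PCR with 6-FAM primer extension and HpaI digestion, then capillary electrophoresis fluorescence detection.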

[12] = ATG_M_19_CIS: Attagene CIS-FACTORIAL HepG2 Assay for M19 Transcription Factor (Internal Marker) (AID 2282939); conditions: HepG2 Attagene CIS-FACTORIAL M19 internal marker reporter; actives raise or lower the signal
Method in brief: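 Readout: fluorescent reporter-transcript fragments by capillary electrophoresis after RT-PCR. Human HepG2 liver cells carried transfected MRTU constructs reporting endogenous transcription-factor activity; exposure 24 h. Gain or loss of signal fitted relative to DMSO.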

[13] = ATG_ERE_CIS: Attagene CIS-FACTORIAL HepG2 Assay for Estrogen Response Element (ERE) (AID 2282940); conditions: HepG2 ERE cis-reporter, Attagene RNA transcript; actives raise or lower the signal
Method in brief: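 Readout: reporter mRNA induction by RT-PCR, FAM-labelled primer extension, HpaI digestion and capillary electrophoresis, 24 h after dosing transfected HepG2 cells. Endogenous transcription factors act on cis-element-regulated reporters. Gain or loss fitted against DMSO.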

[14] = ATG_Ets_CIS: Attagene CIS-FACTORIAL HepG2 Assay for human Erythroblast Transformation Specific (ETS) (AID 2282941); conditions: HepG2 ETS cis-reporter transcription, actives raise or lower the signal
Method in brief: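 RT-PCR/capillary electrophoresis fluorescence read-out of reporter mRNA; HepG2 transient multi-reporter transfection; 24 h compound exposure; gain or loss of signal fitted bidirectionally relative to DMSO.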

[15] = target: Hepatocyte nuclear factor 3-beta (Homo sapiens) (UniProt Q9Y261); assay: ATG_FoxA2_CIS: Attagene CIS-FACTORIAL HepG2 Assay for human Forkhead box A2 (FOXA2) (AID 2282942); conditions: HepG2 cis-reporter transcription factor activity, 24 h; actives raise or lower the signal
Method in brief: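 Measured: reporter mRNA induction or loss in HepG2 transiently carrying multiple cis-regulated reporter units, 24 h after dosing. Quantified by RT-PCR plus capillary electrophoresis, normalised to DMSO.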

[16] = ATG_FoxO_CIS: Attagene CIS-FACTORIAL HepG2 Assay for human Forkhead box O (FoxO) (AID 2282943); conditions: HepG2 Attagene cis-reporter, FoxO element, mRNA; actives raise or lower the signal
Method in brief: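 Read-out: fluorescence of 6-FAM-labelled reporter cDNA fragments resolved by capillary electrophoresis. Transiently transfected HepG2 cells were dosed for 24 h; activity fitted in both directions relative to DMSO controls.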

[17] = ATG_GLI_CIS: Attagene CIS-FACTORIAL HepG2 Assay for human Zinc Finger Protein GLI1 (AID 2282945); conditions: HepG2, Attagene cis-factorial reporter mRNA, GLI element; actives raise or lower the signal
Method in brief: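 Transiently transfected HepG2 cells report endogenous transcription factor activity via cis-element-driven reporter units. After 24 h compound exposure, reporter mRNA was measured by RT-PCR with capillary electrophoresis; bidirectional fitting against DMSO baseline.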

[18] = ATG_AP_1_CIS: Attagene CIS-FACTORIAL HepG2 Assay for human Activator Protein 1 (AP-1) (AID 2282931); conditions: HepG2 Attagene cis-factorial AP-1 reporter mRNA; actives raise or lower the signal
Method in brief: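 Cis-regulated reporter units transiently expressed in HepG2 report endogenous transcription-factor activity. Signal: reporter mRNA at 24 h, via RT-PCR and fluorescent capillary electrophoresis. Endpoint derived by bidirectional fitting, DMSO as negative control.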

[19] = ATG_GATA_CIS: Attagene CIS-FACTORIAL HepG2 Assay for human GATA Binding Protein (AID 2282944); conditions: HepG2 GATA cis-element reporter, Attagene multiplex mRNA; actives raise or lower the signal
Method in brief: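 Read-out: fluorescent reporter mRNA fragments resolved by capillary electrophoresis after RT-PCR. Human liver HepG2 cells carried transiently transfected cis-regulated reporter constructs; chemicals incubated 24 h; gain or loss of signal fitted relative to DMSO.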

[20] = ATG_M_61_CIS: Attagene CIS-FACTORIAL HepG2 Assay for M61 Transcription Factor (Internal Marker) (AID 2282937); conditions: HepG2 Attagene CIS-FACTORIAL M61 internal marker reporter; actives raise or lower the signal
Method in brief: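 Background-control endpoint: HepG2 cells with cis-regulated reporter constructs, 24 h exposure, reporter mRNA detected via fluorescent primer extension and capillary electrophoresis; values from bidirectional fitting with DMSO baseline.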

Measured: AC50

Chain of Transcription factor E2F1 (Homo sapiens) (Q01094 whole entry, looked up): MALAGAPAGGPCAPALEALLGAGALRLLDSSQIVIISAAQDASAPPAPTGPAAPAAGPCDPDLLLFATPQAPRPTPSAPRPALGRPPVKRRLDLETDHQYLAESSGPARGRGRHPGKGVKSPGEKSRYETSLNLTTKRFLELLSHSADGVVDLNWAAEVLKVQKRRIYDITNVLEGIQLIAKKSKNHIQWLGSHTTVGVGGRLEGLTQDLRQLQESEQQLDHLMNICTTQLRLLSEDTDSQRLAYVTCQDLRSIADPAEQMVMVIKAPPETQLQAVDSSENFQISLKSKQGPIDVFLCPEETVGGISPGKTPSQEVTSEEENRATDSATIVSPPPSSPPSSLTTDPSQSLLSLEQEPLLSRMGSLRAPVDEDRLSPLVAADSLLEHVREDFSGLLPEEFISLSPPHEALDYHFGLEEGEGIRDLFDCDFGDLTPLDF
Chain of CCAAT/enhancer-binding protein beta (Homo sapiens) (P17676 whole entry, looked up): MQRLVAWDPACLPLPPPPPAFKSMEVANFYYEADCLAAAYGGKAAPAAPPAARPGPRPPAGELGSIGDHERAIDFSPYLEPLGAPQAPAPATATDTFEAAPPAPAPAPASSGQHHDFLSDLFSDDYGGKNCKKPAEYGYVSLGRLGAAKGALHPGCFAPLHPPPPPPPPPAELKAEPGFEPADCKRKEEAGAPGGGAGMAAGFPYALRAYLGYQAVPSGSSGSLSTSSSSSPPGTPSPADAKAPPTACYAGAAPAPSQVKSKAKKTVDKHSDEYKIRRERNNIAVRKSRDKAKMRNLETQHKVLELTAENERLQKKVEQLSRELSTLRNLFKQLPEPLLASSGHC
Chain of Hepatocyte nuclear factor 3-beta (Homo sapiens) (Q9Y261 whole entry, looked up): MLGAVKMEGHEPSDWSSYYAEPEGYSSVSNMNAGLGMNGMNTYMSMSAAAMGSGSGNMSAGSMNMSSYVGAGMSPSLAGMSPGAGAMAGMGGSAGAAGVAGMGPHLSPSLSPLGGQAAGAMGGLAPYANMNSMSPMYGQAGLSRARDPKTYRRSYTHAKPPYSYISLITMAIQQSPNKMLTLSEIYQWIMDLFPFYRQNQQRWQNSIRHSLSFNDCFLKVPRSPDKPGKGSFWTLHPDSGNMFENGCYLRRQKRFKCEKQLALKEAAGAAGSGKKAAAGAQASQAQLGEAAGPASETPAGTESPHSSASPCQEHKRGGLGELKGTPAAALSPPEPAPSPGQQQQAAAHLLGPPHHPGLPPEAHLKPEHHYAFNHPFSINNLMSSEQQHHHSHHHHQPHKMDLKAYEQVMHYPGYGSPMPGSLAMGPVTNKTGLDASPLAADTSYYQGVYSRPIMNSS
Chain of Aryl hydrocarbon receptor (Homo sapiens) (P35869 whole entry, looked up): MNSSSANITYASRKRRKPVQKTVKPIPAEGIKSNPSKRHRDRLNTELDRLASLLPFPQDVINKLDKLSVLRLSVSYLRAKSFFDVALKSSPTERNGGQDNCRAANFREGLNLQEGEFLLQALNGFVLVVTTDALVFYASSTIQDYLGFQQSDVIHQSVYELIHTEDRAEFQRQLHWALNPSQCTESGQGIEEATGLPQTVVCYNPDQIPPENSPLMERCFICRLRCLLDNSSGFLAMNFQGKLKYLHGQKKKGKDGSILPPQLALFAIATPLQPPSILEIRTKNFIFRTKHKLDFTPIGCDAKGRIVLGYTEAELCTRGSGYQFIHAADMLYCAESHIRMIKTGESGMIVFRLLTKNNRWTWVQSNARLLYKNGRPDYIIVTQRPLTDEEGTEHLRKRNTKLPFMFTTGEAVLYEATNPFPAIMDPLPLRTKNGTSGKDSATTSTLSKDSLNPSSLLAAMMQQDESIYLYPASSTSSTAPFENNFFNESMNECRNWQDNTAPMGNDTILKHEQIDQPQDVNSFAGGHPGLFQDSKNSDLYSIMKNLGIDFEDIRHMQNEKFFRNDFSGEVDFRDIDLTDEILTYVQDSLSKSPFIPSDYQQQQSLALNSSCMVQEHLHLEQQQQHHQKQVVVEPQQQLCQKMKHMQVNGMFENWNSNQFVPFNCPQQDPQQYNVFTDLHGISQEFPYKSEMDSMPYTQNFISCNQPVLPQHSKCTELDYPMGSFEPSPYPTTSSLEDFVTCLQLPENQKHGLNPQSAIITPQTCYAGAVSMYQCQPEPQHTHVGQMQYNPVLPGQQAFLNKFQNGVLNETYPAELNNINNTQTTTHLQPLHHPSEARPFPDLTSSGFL
Chain of Retinoic acid receptor alpha (Homo sapiens) (P10276 whole entry, looked up): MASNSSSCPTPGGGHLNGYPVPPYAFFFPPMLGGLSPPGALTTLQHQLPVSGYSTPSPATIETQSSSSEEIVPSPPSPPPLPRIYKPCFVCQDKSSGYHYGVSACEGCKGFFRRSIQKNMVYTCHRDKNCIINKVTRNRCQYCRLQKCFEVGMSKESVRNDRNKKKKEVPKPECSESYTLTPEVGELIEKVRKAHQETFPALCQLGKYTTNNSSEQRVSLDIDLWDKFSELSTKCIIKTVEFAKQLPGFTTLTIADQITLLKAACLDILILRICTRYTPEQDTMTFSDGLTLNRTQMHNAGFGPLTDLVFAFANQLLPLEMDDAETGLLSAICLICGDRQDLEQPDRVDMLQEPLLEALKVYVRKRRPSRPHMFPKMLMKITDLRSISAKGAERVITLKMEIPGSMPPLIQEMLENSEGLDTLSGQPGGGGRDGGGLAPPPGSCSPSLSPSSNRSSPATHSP

CO[Si](OC)(OC)c1ccccc1
inactive: [1] | [2] | [3] | [4] | [5] | [6] | [7] | [8] | [9] | [10] | [11] | [12] | [13] | [14] | [15] | [16] | [17]

CCCOCCOCCOCCO
inactive: [1] | [2] | [3] | [4] | [5] | [18] | [7] | [8] | [9] | [10] | [11] | [12] | [13] | [14] | [15] | [16] | [19] | [17]

CCC(CO)CO
inactive: [1] | [2] | [3] | [4] | [5] | [6] | [7] | [8] | [9] | [10] | [20] | [11] | [12] | [13] | [14] | [16] | [19] | [17]

O=C(O)c1ccccc1Nc1cccc(C(F)(F)F)c1
inactive: [1] | [2] | [3] | [6] | [7] | [8] | [9] | [20] | [11] | [12] | [13] | [14] | [15] | [16] | [19] | [17]
active: [4] 9.37 µM | [18] 60 µM | [10] 89.2 µM

O=C(Oc1ccccc1)c1ccc2ccccc2c1O
active: [5] 17 µM | [7] 76.2 µM | [10] 37.2 µM | [11] 48.7 µM | [13] 31.2 µM
inactive: [1] | [2] | [3] | [4] | [6] | [8] | [9] | [20] | [12] | [14] | [15] | [16] | [19] | [17]

Cc1ccc2oc(=O)ccc2c1
inactive: [1] | [2] | [3] | [4] | [5] | [18] | [7] | [8] | [9] | [10] | [11] | [12] | [13] | [15] | [16] | [19] | [17]

Clc1nc2ccccc2s1
inactive: [1] | [2] | [3] | [4] | [5] | [6] | [7] | [9] | [10] | [20] | [11] | [12] | [13] | [15] | [16] | [19]

CC(=O)Oc1ccc(C)cc1
inactive: [1] | [2] | [3] | [4] | [5] | [6] | [7] | [8] | [9] | [10] | [20] | [11] | [12] | [13] | [14] | [15] | [16] | [19] | [17]

Source: PubChem BioAssay (EPA / NIEHS)
